# KCNH2 3.1 inh: qHTS for Inhibitors of KCHN2 3.1: Mutant qHTS | Potassium voltage-gated channel subfamily H member 2, brain isoform KCNH2 3.1 (human) | U2OS KCNH2 3.1, thallium flux FluxOr; active compounds read low | activity change, % (tested at about 1.8 µM) | 0.95% of 340,000 active | AID 720553, 2013;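 active means maximum activity change below -70%; inconclusive means maximum activity change from -70% to -50%; inactive means maximum activity change above -50%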;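 further: thallium influx rate constant from kinetic fluorescence after stimulation buffer; on the % scale 0 is the no-effect control and ±100 the full control effect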
#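 Thallium flux read-out: FluxOr dye with Red40 quencher in HBSS/HEPES, 45 min at RT. Rate constants from kinetic reads were normalized to positive and negative DMSO controls. Cells: U2OS virally expressing the 3.1 isoform.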
# MBNL1 CUG block: qHTS Assay for Inhibitors of MBNL1-poly(CUG) RNA binding. TR-FRET MBNL1-His/biotin-(CUG)12 binding, 665/545 ratio. Potency, µM (highest dose often 57.5 µM), for the others: top-dose activity change, negative = inhibition, actives largely listed as inhibitors. 0.036% of 280,000 active. AID 2675, 2010; active means well fitted inhibition curve with a large enough effect in the signal ratio, with a control signal flat, not every such curve was filed as active; inconclusive means small, poorly fitted or top-dose-only effect, or effect the other way, or a change in a side signal; inactive means no such curve, though single readings can be large or run the other way; the % refers to the signal ratio; further: potency means the concentration at half of the fitted maximal effect; on the % scale 0 is the no-effect control and ±100 the full control effect
# Target sequence (Q9NR56 whole entry, looked up): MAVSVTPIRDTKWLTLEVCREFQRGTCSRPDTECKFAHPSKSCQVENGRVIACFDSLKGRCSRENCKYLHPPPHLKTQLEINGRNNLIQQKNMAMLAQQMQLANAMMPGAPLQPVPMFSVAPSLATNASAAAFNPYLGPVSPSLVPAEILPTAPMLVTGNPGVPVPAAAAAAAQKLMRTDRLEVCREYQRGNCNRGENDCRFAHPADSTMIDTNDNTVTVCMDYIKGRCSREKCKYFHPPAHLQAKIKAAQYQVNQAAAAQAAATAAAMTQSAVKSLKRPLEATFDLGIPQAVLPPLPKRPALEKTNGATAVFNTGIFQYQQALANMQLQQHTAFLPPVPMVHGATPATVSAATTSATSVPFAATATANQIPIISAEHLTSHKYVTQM
#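 Ratiometric TR-FRET (665 over 545 nm, excitation 340 nm) tracks disruption of MBNL1-His/biotin-(CUG)12 complex after 60 min at room temperature, with compounds at 92 nM to 58 uM final.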
# PLK1 PBD block: qHTS for Inhibitors of PLK1-PDB (polo-like kinase 1 - polo-box domain): Primary Screen; Serine/threonine-protein kinase PLK1 (Homo sapiens), P53350; Plk1 PBD binding of FITC phosphopeptide, fluorescence polarization; Potency, µM, for the others: max response, negative = inhibition, usual class: inhibitors; 2.8% of 360,000 active; further: potency means the concentration at half of the fitted maximal effect; series mostly up to about 57 µM; on the % scale 0 is the no-effect control and ±100 the full control effect; nearly all actives have a fitted effect of over 65% in size
# VDR inh: Inhibitors of the vitamin D receptor (VDR): qHTS. Vitamin D3 receptor (Homo sapiens), P11473. VDR-SRC2-3 peptide fluorescence polarization, 2 h. Potency, µM, without a hit: max response, negative = inhibition, most hits filed as inhibitors. 0.93% of 400,000 active. AID 504847, 2011; further: potency means the concentration at half of the fitted maximal effect; on the % scale 0 is the no-effect control and ±100 the full control effect
#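 Compounds are added to VDR with labelled SRC2-3 coactivator peptide and held 2 h at room temperature. Inhibition of the VDR–peptide interaction is then read as a change in fluorescence polarization.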
# CBFb-RUNX1 inh: qHTS Assay for Compounds Blocking the Interaction Between CBF-beta and RUNX1 for the Treatment of Acute Myeloid Leukemia; AlphaScreen CBFb-His/RUNX1-biotin binding, biochemical; Potency, µM (highest dose often 59.8 µM), for the others: at the highest dose activity, negative = inhibition, hits mostly inhibitors; Runt-related transcription factor 1 (Homo sapiens) + Core-binding factor subunit beta …; 230,000 tested, under 10 active; AID 1477, 2009; further: % of control where 0% means no effect
#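 Inhibition was taken as any reduction in AlphaScreen signal from the CBF-beta–RUNX1 pair (His and biotin tags, 30 nM each), measured after compound (15 min) and bead (90 min) incubations at room temperature.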
# hERG WT inh: qHTS for Inhibitors of KCHN2 3.1: Wildtype qHTS. U2OS, BacMam KCNH2, thallium flux FluxOr; active compounds read low. activity change, % at 1.84 µM. Voltage-gated inwardly rectifying potassium channel KCNH2 (Homo sapiens), Q12809. 0.37% of 340,000 active. AID 720551, 2013;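 active means maximum activity change below -70%; inconclusive means maximum activity change between -70% and -50%; inactive means maximum activity change above -50%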; further: on the % scale 0 is the no-effect control and ±100 the full control effect
#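 U2OS cells were transduced with wild-type KCNH2 virus (2.03 x 10^8 / mL) for 4 h at room temperature, then cultured overnight at 37 C. Thallium flux was read with FluxOr dye. Rate constants were normalized to DMSO controls.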
# Starred values were filed as active, the others as inactive; u = inconclusive; x = no result given; [ ] = another dose, or the depositor's remark. Hits are enriched below; roughly 3.8% of the tested compounds scored in any of these assays. Unless noted, the call rests on the fitted dose curve; in most records, active means well fitted curve in the direction sought with a large enough effect; inconclusive means small, poorly fitted or top-dose-only effect, or another doubt; inactive means no such curve, though single readings can be large; an effect the other way counts as inactive or inconclusive.
SMILES,KCNH2 3.1 inh,MBNL1 CUG block,PLK1 PBD block,VDR inh,CBFb-RUNX1 inh,hERG WT inh
COc1ccc(/C=C2/CCCC(CN(C)C)C2=O)cc1 (centres undefined),x,x,23.8µM*,u,x,-5.3
Cc1ccc2sc(N3CCN(C(=O)c4ccc([N+](=O)[O-])o4)CC3)nc2c1C,-201.1*,x,-11.7%,u,x,-139.0*
Cc1cc(C)nc(/N=C(\N)N(Cc2ccccc2)Cc2ccccc2)n1,-76.7*,-0.6%,-0.4%,-8.8%,1.9%,1.3
O=C(CSc1nnc2[nH]c(=O)cc(-c3ccccc3)n12)Nc1cc(C(F)(F)F)ccc1Cl,x,x,x,13.0%,x,x
COc1ccc(C(=O)Nc2ccc(-c3ccc(C)o3)cc2)cc1S(=O)(=O)N1CCOCC1,-70.9*,4.6%,-21.5%,12.7%,-1.1%,15.6
COc1cc(CN(C)CCc2ccccc2)ccc1OCc1ccccc1,-95.5*,-14.1%,1.0%,6.8%,4.9%,73.4
Cc1cc(C)c(S(=O)(=O)NCC(c2ccco2)N2CCN(c3ccccc3)CC2)c(C)c1 (centres undefined),x,x,x,15.8%,x,x
CN1CCc2c(c3cnc4cc(Cl)ccc4c3n2C)C1,x,x,x,-18.8%,x,x
Cc1nn(-c2ccccc2)c(N)c1Sc1ccc([N+](=O)[O-])cc1,-8.4,u,11.9µM*,u,-6.2%,0.7
CCCNC(=O)c1nc(C)n(-c2ccc([N+](=O)[O-])cc2)n1,-4.4,x,26.7µM*,8.3%,19.8%,4.0
CCOc1cc(/C=C2\C(=O)NN(c3ccccc3)C2=O)cc([N+](=O)[O-])c1O,15.1,u,16.8µM*,u,-23.4%,5.2
O=C(c1ccc(F)cc1)N1CCN(C(=O)c2ccc([N+](=O)[O-])cc2)CC1,7.9,u,-9.6%,-0.9%,1.3%,1.7
Clc1ccc(OCCn2cnc3ccccc32)cc1,5.4,-2.2%,2.99µM*,-22.4%,1.9%,2.0
O=C(Cn1c(-c2cccs2)cc2ccccc21)N1CCN(c2ccccc2F)CC1,x,x,x,12.6%,x,x
Cc1ccc(-c2n[nH]c3c2C(c2cccs2)N(c2ccc(Cl)cc2)C3=O)cc1 (centres undefined),x,x,x,-8.6%,x,x
CCN(CCS(=O)(=O)c1ccc(Cl)cc1)C(=O)Nc1ccccc1,-6.2,-11.6%,-12.8%,-1.0%,-4.4%,1.3
CCOc1ccc(N=C2NC(=O)S/C2=C\c2ccc(N(C)C)cc2)cc1,-6.5,25.9%,-5.7%,3.2%,-0.8%,-5.4
CC(C)CC(=O)N1CCN(Cc2ccc3c(c2)OCO3)CC1,16.3,4.7%,1.2%,7.6%,-3.1%,-132.5*
Cc1cc(C)cc(OCC(=O)Nc2ccc(-c3nc4ccccc4s3)cc2)c1,x,x,x,-2.2%,x,x
O=C(CCNc1cccc(Cl)c1)c1cccs1,-70.1*,-3.0%,-5.3%,1.0%,9.8%,-1.1
CCCCC(CC)C(=O)Nc1cc(C(=O)NCCC)ccc1N1CCC2(CC1)CC(c1ccccc1)=NO2 (centres undefined),-94.0*,-14.9%,7.3%,0.5%,x,-109.4*
CC1(C)CC(=O)CC2(C1)NCC(c1ccccc1)c1c2[nH]c2ccccc12 (centres undefined),-101.6*,-3.3%,-2.2%,1.6%,1.9%,-74.9*
O=C(Cn1cnc2sc(-c3ccccc3)cc2c1=O)NCc1ccco1,9.7,23.1%,2.67µM*,u,u,-6.3
COc1cccc(C(=O)NCCc2sc(-c3cccc(C)c3)nc2C)c1,x,x,x,8.0%,x,x
Cc1cccc(NC(=O)C2CCCN(S(=O)(=O)c3c(C)noc3/C=C/N(C)C)C2)c1C (centres undefined),x,x,x,9.2%,x,x
SMILES,KCNH2 3.1 inh,MBNL1 CUG block,PLK1 PBD block,VDR inh,CBFb-RUNX1 inh,hERG WT inh
CCOC(=O)CN(Cc1cc(OC)cc(N(C)C)c1OC)C(=O)C1CC(CO[Si](C)(C)C(C)(C)C)=CN1C(=O)OC(C)(C)C (centres undefined),x,x,x,-10.8%,7.8%,x
CC(C)(C)NC(=O)C(c1ccco1)N(C(=O)Cn1nnc(-c2ccc(F)cc2)n1)c1cccc(F)c1 (centres undefined),4.9,0.8%,-6.9%,-8.7%,4.0%,-3.4
CCOCCCNC(=O)CSCc1nc(-c2ccc(SC)cc2)oc1C,-10.1,5.8%,29.9µM*,-5.3%,4.4%,2.2
N#Cc1cccc(C(=O)C(=O)N2CCC(Cc3ccccc3)CC2)c1,x,x,0.7%,x,x,x
Cc1cc(C)c(NC(=O)CCCn2c(C)c3cnn(-c4ccccc4)c(=O)c3c2C)c(C)c1,x,x,x,15.2%,x,x
COC(=O)c1ccc(C=O)cc1,x,x,x,x,-1.5%[21.7 µM],x
Cc1cccc(C(=O)NC(=S)Nc2ccc(S(=O)(=O)N3CCCCC3)cc2)c1,-15.2,-3.9%,u,-15.9%,-15.0%,0.3
COc1ccc(NC(=O)c2cc3sccc3n2Cc2ccc(F)cc2)cc1OC,-2.3,-2.6%,0.8%,15.0%,-18.8%,-249.1*
COc1ccccc1C(=O)Oc1ccc2c(c1)O/C(=C\c1ccncc1)C2=O,-13.2,u,0.0%,35.5µM*,7.0%,-0.3
O=[N+]([O-])c1cnccc1Nc1ccccc1,12.8,u,26.7µM*,u,-3.9%,-12.3
CCC(C)CCCCCCCCCCC(=O)O (centres undefined),-4.8,x,21.2µM*,u,x,-5.8
C=CCOc1c(Cl)cc(CNc2ccc(C)c(Cl)c2)cc1OC,x,-1.7%,x,x,19.6%,x
COc1cccc(/C=C2/CCC(CN(C)C)C2=O)c1 (centres undefined),x,x,3.36µM*,39.8µM*,x,-47.0
CC(C)(C)NCC(O)COCc1ccc(Cl)cc1 (centres undefined),-0.6,-2.8%,23.8µM*,-18.2%,10.8%,-3.1

# High-throughput results: PubChem BioAssay, National Center for Advancing Translational Sciences (NCATS)
